nsP2pro inh = blocks chikungunya virus nsP2 protease peptide cleavage; AID 1964107; 1.1% of 31,000 active; Potency, µM (series often up to 24.9 µM), for inactives: at the top dose activity change, negative = inhibition, actives largely listed as inhibitors; Q8JUX6; FRET peptide cleavage, nsP2pro, fluorescence 1 h; also: nearly all actives have a fitted effect of over 60% in size
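FRET cleavage of 2.5 uM peptide 2 by 150 nM CHIKV protease domain at pH 8.0 (Tris, Tween 20). Compounds at 7 concentrations (up to 25 uM) preincubated 15 min. Fluorescence read after 1 h at room temperature.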
nsP2 cell sec = cell-based CHIKV nsP2 protease inhibition, secondary; shares compounds with nsP2pro inh; cell-based CHIKV nsP2 protease reporter assay; Potency, µM (titrated, usually from 51.1 µM), inactives show top-dose activity change, negative = inhibition, hits mostly inhibitors; 10% of 450 active; AID 1964100; also: nearly all actives have a fitted effect of over 70% in size
CHIKV NSP2 FL = selectivity test for CHIKV nsP2 protease inhibitors: full-length NSP2 | shares compounds with nsP2pro inh | Full-length CHIKV NSP2 protease enzymatic counterscreen | Potency, µM (series often up to 50.7 µM), inactives show top-dose activity change, negative = inhibition, hits mostly inhibitors | 39% of 410 active; also: nearly all actives have a fitted effect of over 65% in size
Furin counter = selectivity counter-screen for CHIKV nsP2 protease inhibitors: human furin | 6% of 410 active | Recombinant human furin enzymatic counterscreen, fluorogenic substrate | Potency, µM (top dose mostly 50.6 µM), for inactives: top-dose activity change, negative = inhibition, actives largely listed as inhibitors | shares compounds with nsP2pro inh
NS23 peptide cs = nsP2pro inhibition on native NS2/3 peptide substrate; shares compounds with nsP2pro inh; Purified CHIKV nsP2 protease, endogenous NS2/3 peptide cleavage; Potency, µM (top dose mostly 51 µM), for inactives: at the highest dose activity change, negative = inhibition, actives largely listed as inhibitors; 34% of 410 active; also: nearly all actives have a fitted effect of over 55% in size
Papain counter = papain protease inhibition, counterscreen for nsP2pro inhibitors; shares compounds with nsP2pro inh; purified papain protease activity, enzymatic inhibition; Potency, µM (series often up to 51 µM), for inactives: at the top dose activity change, negative = inhibition, most hits filed as inhibitors; 5% of 410 active; AID 1964104
nsP2pro conf qHTS = CHIKV nsP2 protease inhibition, confirmatory qHTS; shares compounds with nsP2pro inh; CHIKV nsP2 protease enzymatic activity, qHTS; 43% of 410 active; Potency, µM (titrated, usually from 25.5 µM), for inactives: at the highest dose activity change, negative = inhibition, hits mostly inhibitors; also: nearly all actives have a fitted effect of over 75% in size
HCV NS3 counter = selectivity counter-screen for CHIKV nsP2 protease inhibitors: HCV NS3/4A; shares compounds with nsP2pro inh; HCV NS3/4A protease biochemical counterscreen; Potency, µM (series often up to 50.9 µM), most hits filed as inhibitors; 20% of 410 active; AID 1964106; also: nearly all actives have a fitted effect of over 55% in size
* hit, by the source's call; i = inactive; ? = inconclusive; [ ] = remark or other dose. This excerpt belongs to a sample that is enriched for hits. Calls follow the shape of the full dose curve. % is scaled to controls: 0 for no effect and ±100 for the full control effect; potency is read from the fitted curve at half-maximal effect.

SMILES	nsP2pro inh	others
CC(=O)Nc1sc2c(c1-c1cc3ccccc3s1)CCNC2	3%
CCCSc1ncc(Cl)c(C(=O)N(Cc2ccc(Cl)cc2)Cc2ccco2)n1	37%
Cc1c(C(=O)O)[nH]c2c1C(=O)CC(c1ccco1)C2 (stereo not given)	i
COc1ccc(-c2nnc(SCC(=O)Nc3c(C)cccc3C)nc2-c2ccc(OC)cc2)cc1	-25%
CCOC(=O)c1c(NC(=O)COc2ccccc2)sc(C(C)=O)c1C	20%
C[C@H](NC(=O)[C@H](Cc1ccccc1)NC(=O)OCc1ccccc1)C(=O)CF	?	nsP2 cell sec=-6%;CHIKV NSP2 FL=?;Furin counter=1%;NS23 peptide cs=-10%;Papain counter=0.046µM*;nsP2pro conf qHTS=?;HCV NS3 counter=i
O=C1N/C(=C\c2ccco2)C(=O)N1Cc1ccc(F)cc1	i
C[N+](C)(C)C1CCC(CC2CCC([N+](C)(C)C)CC2)CC1 (stereo not given)	-2%
COc1cccc(-c2ccccc2NC(=O)C2CCN(CC=C(C)C)CC2)c1	i
[O-][n+]1ccccc1SSc1cccc[n+]1[O-]	2.7µM*	nsP2 cell sec=?;CHIKV NSP2 FL=8.2µM*;Furin counter=-12%;NS23 peptide cs=9.2µM*;Papain counter=2%;nsP2pro conf qHTS=1.6µM*;HCV NS3 counter=i
CC(=O)Nc1ccc(CC(=O)O)cc1	2%
CCCCc1nc2cc(/C=C/C(=O)NO)ccc2n1CCN(CC)CC	43%
CNC[C@H](O)c1cccc(O)c1	2%
Cc1cccc(N2CCN(S(=O)(=O)c3ccc(F)c(C(=O)Nc4cccc(Cl)c4C)c3)CC2C)c1 (stereo not given)	-6%
COc1cnc(-n2cnc(C)n2)c2[nH]cc(C(=O)C(=O)N3CCN(C(=O)c4ccccc4)CC3)c12	-13%
CCOC(=O)N1CCN(C(=O)Cn2sc3nc(C)cc(C)c3c2=O)CC1	3.9µM*	nsP2 cell sec=24%;CHIKV NSP2 FL=?;Furin counter=3%;NS23 peptide cs=21µM*;Papain counter=-13%;nsP2pro conf qHTS=4µM*;HCV NS3 counter=i
CCCCC[C@H](O)/C=C/[C@@H]1[C@@H](C/C=C/CCCC(=O)O)[C@@H](O)C[C@H]1O	10%
Cc1ccc(Nc2ncc(C(=O)N3CCN(c4cccc(Cl)c4)CC3)c3ccccc23)cc1Cl	-20%
CC(C)n1nc(C#Cc2ccccc2)c2c(N)ncnc21	4.4µM*	nsP2 cell sec=87%;CHIKV NSP2 FL=?;Furin counter=?;NS23 peptide cs=?;Papain counter=39%;nsP2pro conf qHTS=8µM*;HCV NS3 counter=?
O=[N+]([O-])c1ccc(CNc2nc(NCc3cccc(C(F)(F)F)c3)nc3nc[nH]c23)cc1	163%
O=C1CCCCN1CCNc1ccc(-c2nc(-c3ccccc3F)no2)cn1	-1%
CC(=O)OC1C=C(C(=O)O)C2(CO)CCC(C)C(C)(CCc3ccoc3)C2C1 (stereo not given)	-4%[10 µM]
CC(C)(C)c1ccc(CN2CC3(COCC2=O)CN(c2cnccn2)C3)cc1	i
CC(C)(C)OC(=O)N1CCN(c2ccc(NCc3ccc4c(c3)OCO4)cc2)CC1	?	nsP2 cell sec=6.5µM*;CHIKV NSP2 FL=0%;Furin counter=-12%;NS23 peptide cs=-22%;Papain counter=3%;nsP2pro conf qHTS=-6%;HCV NS3 counter=i
Cc1cc(Nc2cc(N3CCN(C)CC3)nc(/C=C/c3ccccc3)n2)n[nH]1	448%

Screening data as filed in PubChem BioAssay.
